# Source: PubChem BioAssay (Tox21)
# Unmarked numbers belong to inactive results. Records with an inconclusive call do not appear. A call without a number means that no potency is given here. Activity calls are given as the source filed them. Unless noted, calls come from the whole dose curve; as a rule, active = well fitted curve in the direction sought with a large enough effect in the repeat runs; inconclusive = weak or mixed curves; inactive = no such curve, though single readings can be large; an effect the other way counts as inactive or inconclusive.
# Legend:
# [1] = qHTS assay for small molecule agonists of the p53 signaling pathway (AID 651631; calls by dose curve; note: nearly all actives have a fitted effect of over 15% in size)
# In short: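 HCT-116 cells carrying a beta-lactamase reporter under p53 response elements were dosed with compound for 16 h at 37 °C. LiveBLAzer B/G FRET substrate was then added for 2 h at room temperature, and fluorescence intensity was read to detect pathway agonism.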
# [2] = qHTS assay for small molecules that induce genotoxicity in human embryonic kidney cells expressing luciferase-tagged ATAD5 (AID 651632); note: nearly all actives have a fitted effect of over 15% in size; note: potency is the fitted concentration of half-maximal effect
# In short: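 Increased luciferase signal from ATAD5-tagged reporter cells indicates DNA-damage-driven ATAD5 induction. HEK293T cells are treated for 16 hr at 37C before detection with Amplite.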
# [3] = qHTS assay for small molecule agonists of the p53 signaling pathway - cell viability (AID 651633; calls by dose curve;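 note: p53RE-bla HCT reporter cells with a stable beta-lactamase p53 reporter; series mostly up to about 83 µM; nearly all actives have a fitted effect of over 30% in size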)
# In short: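 p53RE-bla cells, seeded at 4,000 per well and rested 5 h at 37 C/5% CO2, received compounds in DMSO for 16 h at 37 C. CellTiter-Glo was then added, and luminescence was read after 30 min at room temperature to gauge cytotoxicity.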
# [4] = qHTS assay for small molecule disruptors of the mitochondrial membrane potential - cell viability (AID 720634; calls by dose curve;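 note: human HepG2 liver cancer cells; series mostly up to about 83 µM; nearly all actives have a fitted effect of over 20% in size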)
# In short: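 After overnight attachment at 37 C, HepG2 cells received compound or DMSO vehicle for 1 hr. Viability is then taken from ATP-driven luminescence following a 30 min room-temperature CellTiter-Glo step.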
# [5] = qHTS assay for small molecule disruptors of the mitochondrial membrane potential (AID 720635); note: potency is the fitted concentration of half-maximal effect
# In short: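 HepG2 cells (2,000/well) attached overnight at 37C, then took compound for 1 hr at 37C, 5% CO2. Mito-MPS dye was added for 30 min; fluorescence was read at 490/535 nm (monomers) and 540/590 nm (aggregates).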
# [6] = qHTS assay to test for compound auto fluorescence at 590 nm (red) in HepG2 cells (AID 720674)
# In short: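 Rose Bengal sodium served as the red fluorophore standard. HepG2 monolayers (overnight attachment, MEM with 10% FBS) were exposed to test compounds for 1 hr at 37 C and read at Ex 540/Em 590 nm.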
# [7] = qHTS assay to test for compound auto fluorescence at 535 nm (green) in HepG2 cells (AID 720675)
# [8] = qHTS assay to test for compound auto fluorescence at 460 nm (blue) in HEK293 cells (AID 720678)
# In short: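 Triamterene serves as the blue fluorophore standard. Compound signal at 405/460 nm is read in HEK293 wells (2,000 cells, 10% dialyzed FBS) after overnight treatment at 37C.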
# [9] = qHTS assay to test for compound auto fluorescence at 590 nm (red) in HEK293 cells (AID 720679)
# In short: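 We plated HEK293 cells in 10% dialyzed FBS medium, let them adhere for 4-5 hr, then added 23 nL compound. Overnight at 37C and 5% CO2 preceded fluorescence measurement at 540/590nm.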
# [10] = qHTS assay to test for compound auto fluorescence at 535 nm (green) in HEK293 cells (AID 720680)
# [11] = qHTS assay to test for compound auto fluorescence at 460 nm (blue) in HEK293 cell free culture (AID 720681)
# In short: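 Test compounds were pinned into cell-free culture medium (DMEM with 10% FBS) and fluorescence was read directly at Ex/Em 405/460 nm. Signals were expressed as fluorescence equivalents of triamterene, with DMSO vehicle as control.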
# [12] = qHTS assay to test for compound auto fluorescence at 535 nm (green) in HEK293 cell free culture (AID 720682)
# In short: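 Green-label autofluorescence (485 nm excitation, 535 nm emission) measured on compound added to cell-free culture medium (DMEM, 10% FBS). Output is expressed relative to fluorescein.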
# [13] = qHTS assay to test for compound auto fluorescence at 590 nm (red) in HEK293 cell free culture (AID 720683)
# In short: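 Tox21 10K library compounds were pinned into cell-free DMEM with 10% FBS and fluorescence was read at excitation 540 nm. Activity is expressed as Rose Bengal sodium equivalency.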
# [14] = qHTS assay to test for compound auto fluorescence at 590 nm (red) in HepG2 cell free culture (AID 720684)
# In short: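 Measured in medium alone (MEM containing 10% FBS) following pintool addition of compound; emission at 590 nm with 540 nm excitation, referenced to Rose Bengal sodium.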
# [15] = qHTS assay to test for compound auto fluorescence at 460 nm (blue) in HepG2 cell free culture (AID 720685)
# In short: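 Compound (23 nL) or DMSO pinned into cell-free MEM with 10% FBS; blue fluorescence read at 405/460 nm excitation/emission, expressed as auto-fluorescence equivalency to triamterene.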
# [16] = qHTS assay to test for compound auto fluorescence at 535 nm (green) in HepG2 cell free culture (AID 720686)
# [17] = qHTS assay to test for compound auto fluorescence at 460 nm (blue) in HepG2 cells (AID 720687)
# In short: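 Cells (2,000/well in MEM with 10% FBS) attached overnight at 37 C, then were exposed to compound or DMSO for 1 hr at 37 C, 5% CO2. Fluorescence read at Ex/Em 405/460 nm, expressed as triamterene-equivalent signal.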
# [18] = molecular target: Glucocorticoid receptor (Homo sapiens) (UniProt P04150); assay: qHTS assay to identify small molecule agonists of the glucocorticoid receptor (GR) signaling pathway (AID 720691; active = well fitted activation curve with a large enough effect in the signal ratio in the repeat runs, not every such curve was filed as active; the % refers to the signal ratio)
# Sequence of Glucocorticoid receptor (Homo sapiens) (P04150 whole entry, looked up): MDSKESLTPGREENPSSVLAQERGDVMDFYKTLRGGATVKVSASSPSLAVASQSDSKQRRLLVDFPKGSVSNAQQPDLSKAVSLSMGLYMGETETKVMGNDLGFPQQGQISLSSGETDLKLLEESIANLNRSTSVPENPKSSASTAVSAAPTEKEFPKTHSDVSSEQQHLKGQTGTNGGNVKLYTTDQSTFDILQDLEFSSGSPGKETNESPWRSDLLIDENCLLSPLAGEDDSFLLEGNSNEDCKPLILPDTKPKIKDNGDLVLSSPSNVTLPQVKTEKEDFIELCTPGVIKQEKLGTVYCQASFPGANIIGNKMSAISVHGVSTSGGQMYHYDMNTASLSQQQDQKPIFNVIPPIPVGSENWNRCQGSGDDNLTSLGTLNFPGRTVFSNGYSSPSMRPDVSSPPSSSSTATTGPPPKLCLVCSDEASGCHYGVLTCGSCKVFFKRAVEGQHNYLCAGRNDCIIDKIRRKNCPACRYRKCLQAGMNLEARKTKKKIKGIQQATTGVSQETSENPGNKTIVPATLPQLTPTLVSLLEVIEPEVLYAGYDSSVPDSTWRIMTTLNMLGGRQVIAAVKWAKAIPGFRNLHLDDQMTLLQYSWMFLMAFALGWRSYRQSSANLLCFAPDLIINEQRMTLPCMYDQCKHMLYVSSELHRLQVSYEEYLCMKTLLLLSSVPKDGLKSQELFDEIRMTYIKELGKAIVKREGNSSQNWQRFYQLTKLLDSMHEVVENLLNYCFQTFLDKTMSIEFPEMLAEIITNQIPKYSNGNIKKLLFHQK
# In short: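 Agonist mode in a HeLa line carrying a GRE-controlled beta-lactamase reporter. Compounds act for 18 h at 37 C before a 2 h room-temperature FRET substrate step and fluorescence reading.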
# [19] = molecular target: Glucocorticoid receptor (Homo sapiens) (UniProt P04150); assay: qHTS assay to identify small molecule antagonists of the glucocorticoid receptor (GR) signaling pathway (AID 720692; active = well fitted inhibition curve with a large enough effect in the signal ratio in the repeat runs, not every such curve was filed as active; the % refers to the signal ratio)
# In short: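 Cells plated, rested 4 h at 37 C/5% CO2; compounds in DMSO pin-transferred; dexamethasone added to 5 nM final; 18 h at 37 C; B/G FRET substrate added, 2 h room temperature; fluorescence measured.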
# [20] = qHTS assay for small molecules that induce genotoxicity in human embryonic kidney cells expressing luciferase-tagged ATAD5 - cell viability (AID 651634; calls by dose curve; note: nearly all actives have a fitted effect of over 25% in size)
# In short: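 Cytotoxicity counterscreen in HEK293T cells bearing an ATAD5-luciferase reporter: live-cell protease activity measured by CellTiter-Fluor fluorescence after 15.5 hr compound exposure.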
compound,measurement,setting,value
FC(F)(F)C(F)(F)C(F)(F)C(F)(F)CCI,Potency,[1],inactive
same,Potency,[2],inactive
same,Potency,[3],inactive
same,outcome,[4],inactive
same,Potency,[5],inactive
same,outcome,[6],inactive
same,outcome,[7],inactive
same,Potency,[8],inactive
same,outcome,[9],inactive
same,outcome,[10],inactive
same,Potency,[11],inactive
same,outcome,[12],inactive
same,outcome,[13],inactive
same,outcome,[14],inactive
same,Potency,[15],inactive
same,outcome,[16],inactive
same,Potency,[17],inactive
same,Potency,[18],inactive
same,Potency,[19],inactive
N[C@@H](Cc1cc(I)c(O)c(I)c1)C(=O)O,Potency,[1],inactive
same,Potency,[2],inactive
same,Potency,[3],inactive
same,Potency,[20],inactive
same,outcome,[6],inactive
same,outcome,[7],inactive
same,Potency,[8],inactive
same,outcome,[10],inactive
same,Potency,[11],inactive
same,outcome,[12],inactive
same,outcome,[13],inactive
same,outcome,[14],inactive
same,Potency,[15],inactive
same,outcome,[16],inactive
same,Potency,[17],inactive
same,Potency,[18],inactive
same,Potency,[19],inactive
O=C(Oc1ccccc1)c1ccc2ccccc2c1O,Potency,[1],inactive
same,Potency,[2],9.69 µM (active)
same,Potency,[3],inactive
same,Potency,[20],inactive
same,outcome,[6],inactive
same,outcome,[7],inactive
same,Potency,[8],inactive
same,outcome,[9],inactive
same,outcome,[10],inactive
same,Potency,[11],inactive
same,outcome,[12],inactive
same,outcome,[13],inactive
same,outcome,[14],inactive
same,Potency,[15],inactive
same,outcome,[16],inactive
same,Potency,[17],inactive
same,Potency,[18],inactive
Cc1cc(CCC(=O)OCCOCCOCCOC(=O)CCc2cc(C)c(O)c(C(C)(C)C)c2)cc(C(C)(C)C)c1O,Potency,[1],inactive
same,Potency,[2],inactive
same,Potency,[3],inactive
same,Potency,[20],inactive
same,Potency,[5],59.6 µM (active)
same,outcome,[6],inactive
same,outcome,[7],inactive
same,Potency,[8],inactive
same,outcome,[9],inactive
same,outcome,[10],inactive
same,Potency,[11],inactive
same,outcome,[12],inactive
same,outcome,[13],inactive
same,outcome,[14],inactive
same,Potency,[15],inactive
same,outcome,[16],inactive
same,Potency,[17],inactive
same,Potency,[18],inactive
C[C@H](CS)C(=O)N1CCC[C@H]1C(=O)O,Potency,[1],inactive
same,Potency,[2],inactive
same,Potency,[3],inactive
same,Potency,[20],inactive
same,outcome,[4],inactive
same,outcome,[6],inactive
same,outcome,[7],inactive
same,Potency,[8],inactive
same,outcome,[9],inactive
same,Potency,[11],inactive
same,outcome,[12],inactive
same,outcome,[13],inactive
same,outcome,[14],inactive
same,Potency,[15],inactive
same,outcome,[16],inactive
same,Potency,[17],inactive
same,Potency,[18],inactive
same,Potency,[19],inactive
CC(C)(C)NCC(O)COc1cccc2c1C[C@H](O)[C@H](O)C2 (some centres not stated),Potency,[1],inactive
same,Potency,[2],inactive
same,Potency,[3],inactive
same,Potency,[20],inactive
same,outcome,[4],inactive
same,"fluorescence, relative to Rose Bengal",[6],0.0921% [at 18.6 µM]
same,"fluorescence, % of fluorescein control",[7],0.0163% [at 18.6 µM]
same,"fluorescence, % of triamterene",[8],0.0252% [at 18.6 µM]
same,"fluorescence, % of fluorescent control",[9],-0.0478% [at 18.6 µM]
same,"fluorescence, % of fluorescein",[10],0.0671% [at 18.6 µM]
same,"fluorescence, % of fluorescent control",[11],0.0347% [at 18.6 µM]
same,activity change,[12],0.0167% [at 18.6 µM]
same,"fluorescence, % of fluorescent control",[13],0.19% [at 18.6 µM]
same,"fluorescence, % of fluorescent control",[15],0.0077% [at 18.6 µM]
same,"fluorescence, % of fluorescein control",[16],-0.0012% [at 18.6 µM]
same,"fluorescence, % of fluorescent control",[17],0.0012% [at 18.6 µM]
same,Potency,[18],inactive
same,Potency,[19],inactive
